Laboratory results from PubChem BioAssay (EPA / NIEHS).
Calls of active or inactive are those of the source. Rule for the calls: active = hit-call score of the fitted dose curve at least 0.9, where 1 is the maximum; inactive = score below 0.9.

Read-out: Decorin, DCN (gene 1634)
Assay: BSK_MyoF_Decorin: BioMAP Diversity Plus: MyoF Assay for Decorin Biomarker Activity (AID 2284265)
Conditions: primary human lung fibroblasts
Procedure: BSK_MyoF is a cell-based, multiplexed-readout assay that uses lung fibroblasts, […], with measurements taken at 24 hours after chemical dosing in a microplate: 96-well plate.BSK_MyoF_Decorin is an assay component measured in the BSK_MyoF assay. It measures Decorin antibody related to regulation of gene expression using ELISA technology.Data from the assay component BSK_MyoF_Decorin was analyzed at the endpoint, BSK_MyoF_Decorin, in the positive analysis fitting direction relative to DMSO as the negative control and baseline of activity. Using a type of binding reporter, gain or loss-of-signal activity can be used to understand protein changes. To generalize the intended target to other relatable targets, this assay endpoint is annotated to the 'cell adhesion molecules' intended target family, where the subfamily is 'decorin'.
The levels of cell surface (or secreted, indicated by the prefix "s") biomarker endpoints were measured by ELISA. Overt cytotoxicity to cells in confluent adherent cultures (all systems other than the BT system) was assessed by measuring total protein levels using sulforhodamine B (SRB) staining in parallel cultures at the time of biomarker measurements, indicated as SRB endpoints. For proliferation assays for adherent cell types, individual cell types are cultured at sub-confluence and relative cell numbers quantified by SRB staining at time points optimized for each system (48 h: 3C and CASM3C systems; 72 h: BT and HDF3CGF systems; 96 h: SAg system). SRB was performed by staining cells with 0.1% SRB after fixation with 10% TCA and reading wells at 560 nm.Viability and proliferation of PBMC (T cells) was quantified by Alamar Blue reduction for the SAg and BT systems. For PBMC viability (referred to as PBMC Cytotoxicity within the assay endpoint names), cells were plated (75,000/well in a 96-well plate) and then chemical samples added for 1 h before addition of activators, SEB and TSST-1 (20 ng/mL final concentration each). Cells were incubated for 90 h. Then, Alamar Blue (20 uL/well) (Invitrogen, Cat DAL1100) was added for 6 h, and the plates were read with a fluorescence microplate reader at 546/580 nm (excitation/emission). For PBMC proliferation, cells were plated and activated as above but incubated for only 16 h prior to addition of Alamar Blue. Plates were read after 6 h.

Row | SMILES | outcome | AC50
1 | CCCCCCCCCCCC#N | inactive | 
2 | O=C(O)CCCc1ccc(N(CCCl)CCCl)cc1 | inactive | 
3 | Clc1ccc(-c2ccccc2)cc1 | inactive | 
4 | O=C1C=CC(=O)C=C1 | inactive | 
5 | CCCOC(=O)c1ccccc1C(=O)OCCC | inactive | 
6 | Oc1cc(Cl)ccc1Cl | inactive | 
7 | O=[N+]([O-])C=Cc1ccccc1 | inactive | 
8 | COCC(=O)N(c1c(C)cccc1C)N1CCOC1=O | inactive | 
9 | Cc1ccc(OP(=O)(Oc2ccc(C)cc2)Oc2ccc(C)cc2)cc1 (tested in a mixture with another compound) | inactive | 
10 | CNC(=O)Oc1cc(C)c(SC)c(C)c1 | inactive | 
11 | CC1(C)[C@H](C(=O)O[C@H](C#N)c2cccc(Oc3ccccc3)c2)[C@@H]1C=C(Br)Br | inactive | 
12 | C=CCN(CC=C)C(=O)C(Cl)Cl | inactive | 
13 | CCc1cc(C)cc(CC)c1-c1c(OC(=O)C(C)(C)C)n2n(c1=O)CCOCC2 | inactive | 
14 | Nc1ccc(-c2ccc(N)c(N)c2)cc1N | inactive | 
15 | O=P1(NCCCl)OCCCN1CCCl (stereo not given) | inactive | 
16 | C=CC(=O)OCC(CC)CCCC (stereo not given) |  | 0.016 µM (active)
17 | CC(=O)/C=C/c1ccccc1 | inactive | 
18 | O=C1C(Cl)=C(Cl)C(=O)C(Cl)=C1Cl | inactive | 
19 | CC(C)(c1cc(Cl)c(O)c(Cl)c1)c1cc(Cl)c(O)c(Cl)c1 | inactive | 
20 | CC(C)CCCCCCCOC(=O)c1ccccc1C(=O)OCCCCCCCC(C)C | inactive | 
21 | CC(C)COP(=O)(OCC(C)C)OCC(C)C | inactive | 
22 | COC(C)(C)CCC[C@H](C)C/C=C/C(C)=C/C(=O)OC(C)C | inactive | 
23 | O=S(=O)(c1ccccc1)c1ccccc1 | inactive | 
24 | CC(C)(C)C(=O)CCl | inactive | 
25 | O=c1c2ccccc2c(=O)c2c1cc(Cl)c1[nH]c3c([nH]c12)c(Cl)cc1c(=O)c2ccccc2c(=O)c13 | inactive | 
26 | O=c1[nH]c(Cl)c(Cl)cc1Cl | inactive | 
27 | CC(C)(C)C(O)C(Oc1ccc(-c2ccccc2)cc1)n1cncn1 (stereo not given) |  | 36.5 µM (active)
28 | CC(C)CCCCCCCOP(=O)(Oc1ccccc1)Oc1ccccc1 |  | 8.75 µM (active)
29 | c1ccc(Nc2ccc3ccccc3c2)cc1 | inactive | 
30 | CCC(C)c1cc([N+](=O)[O-])cc([N+](=O)[O-])c1OC(=O)C=C(C)C (stereo not given) |  | 20 µM (active)
